# Measured values taken from PubChem BioAssay (NCI).
# Values joined by “and” are separate entries in the source; they are usually repeats but may differ in a detail not shown here. Equal values may be shown once. Compounds without any hit were thinned out: in the full panel of roughly 83,000, 20% have a hit.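 Negative percent growth values reflect cell death: -40 means 40% of the cells present at the start died, and -100 means all died.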 Active and inactive are the calls of the source. How the source made its calls: active means growth percent below 10; inactive means the rest.
# Tested on: MDA-MB-468 breast
# Assay: NCI-60 one-dose screen, 48 h (100 = growth as untreated, 0 = no growth, -100 = all killed)
# Details: 10 µM unless noted
row,SMILES,growth
1,CNCCNc1nc2ccccc2c2c(=O)c3cc(OC)ccc3sc12,44.7% (inactive)
2,CN(C)CCCOc1ccc(C(=C(c2ccccc2)C2CCCC2)c2ccc(OCCCN(C)C)cc2)cc1,-78.9% (active)
3,NC(N)=Nc1ccc(Nc2cccc(Nc3ccc(Cl)c(C(F)(F)F)c3)c2)cn1,-7.19% (active)
4,COC(=O)c1ccc2c(c1)n(Cc1ccc3ccccc3c1)c[n+]2Cc1ccc2ccccc2c1,-19% (active)
5,COc1cccc(N2CCN(C3=C(Cl)C(=O)c4ncccc4C3=O)CC2)c1,-63.6% (active)
6,COc1ccc(/C=C/C(=O)/C=C/c2cc3ccc(Cl)cc3[nH]c2=O)cc1,87.2% (inactive)
7,Clc1ccc(-c2nnc(-c3ccco3)o2)cc1,100% (inactive)
8,C=C1c2c(C)nn(-c3ccc(O)cc3)c2N(C)C23C[C@@H]1C1(C)c4c(C)nn(-c5ccc(O)cc5)c4N(C)C(C)(C[C@H]12)C3 (stereo not given in full),-5.71% (active)
9,O=C1c2cccnc2-c2ncccc21,100% [100 µM] (inactive)
10,COc1ccc(-c2c3c(nn2-c2ccc(N)cc2)CCc2cnoc2-3)cc1OC,92.8% (inactive)
11,CC(=O)N(CCCCCCN(C(C)=O)C(C)=O)C(C)=O,99.2% [100 µM] (inactive)
12,COC(=O)[C@H](Cc1ccc(O)cc1)NC(=O)[C@@H](OC)[C@@H]1Cc2cc3cc(OC4CC(OC5CC(O)C(O)C(C)O5)C(O)C(C)O4)c(C)c(O)c3c(O)c2C(=O)[C@H]1OC1CC(OC2CC(OC3CC(C)(O)C(O)C(C)O3)C(O)C(C)O2)C(O)C(C)O1 (stereo not given in full),-25.5% (active)
13,CC1CCN(C(=O)OCc2nc3nc(Cl)nc(N4CCOCC4)c3[nH]2)CC1,-59.5% (active)
14,CCOC(=O)C1=CCC(n2cc(F)c(=O)[nH]c2=O)O1 (stereo not given),134% (inactive)
15,O=C1Nc2ccccc2/C1=C/c1cccn1CCCCCCn1c2ccccc2c(=O)c2ccccc21,8.47% (active)
16,S=c1[nH]nc(-c2cc3ccc2CCc2ccc(cc2)CC3)n1C1CC1,106% (inactive)
17,Clc1ccc2c(c1)NC1(CCSc3ccccc31)n1nccc1-2 (stereo not given),106% (inactive)
18,CC(=O)C1CCC2C3CC(C)=C4CC(O)CCC4(C)C3CCC12C (stereo not given),109% (inactive)
19,COC1=C(OC)C(=O)C=CC1=O,105% (inactive)
20,COc1cc(/C=C/C(=O)c2ccc(-n3cc(CN4CCN(c5cc6c(cc5F)c(=O)c(C(=O)O)cn6C5CC5)CC4)nn3)cc2)cc(OC)c1OC,72.5% (inactive)

row,SMILES,growth
1,Cc1ccc(C(=O)Nc2ccc(CN3CCN(C)CC3)c(C(F)(F)F)c2)cc1C#Cc1cnc(N)c2ccccc12,-61.7% (active)
2,COc1ccc2c(c1)c(-c1nc(-c3c[nH]c4ncccc34)cs1)cn2CCNC(=O)OC(C)(C)C,20% (inactive)
3,N#Cc1c(-c2ccc(Cl)cc2)nc(NN2C(=O)c3ccccc3C2=O)nc1N1CCOCC1,99.4% (inactive)
4,CCOC(=O)c1ccc(N2NC(=O)/C(=C/c3ccc([N+](=O)[O-])o3)C2=O)cc1,106% (inactive)
5,Nc1nc(-c2ccc(F)cc2)cc(-c2cnn(-c3ccccc3)n2)n1,104% (inactive)
6,CCCCOc1nc2ccc(Cl)cc2cc1/C=C/C(=O)/C=C/c1ccc(Cl)cc1,79.5% (inactive)
7,CN(C)c1ccc(Nc2c3ccccc3nc3cc(NC(=O)CCN4CCCC4)ccc23)cc1,-74.9% (active)
8,CN1C(=O)/C(=C/c2ccc(C(=O)Nc3ncc(Cc4ccccc4Cl)s3)cc2)SC1=S,40.3% (inactive)
9,COc1ccc(-c2ccc(C)n2-c2ccc(-c3nc4ccccc4s3)cc2)cc1,3.77% (active)
10,O=C(C[C@@H](C(=O)NCc1cccc(C(F)(F)F)c1)N1C(=O)[C@@H](N2C(=O)OC[C@@H]2c2ccccc2)[C@H]1/C=C/c1ccccc1)NC1CCN(Cc2ccccc2)CC1,-1.25% (active)
11,CCCCn1c(C)nc2cc(Nc3nc(Cl)nc4nc[nH]c34)ccc21,44.3% (inactive)
12,Cc1cccc(/C=C\C(=O)c2ccc(Cl)cc2)c1,106% (inactive) and 90.9% (inactive)
13,c1ccc2c(c1)oc1c3cccnc3ccc21,-62% (active)
14,O=c1/c(=C\c2ccc(-c3ccccc3)o2)sc2nc(-c3ccccc3)nn12,124% (inactive)
15,COC(=O)c1ccc2oc(NC(=O)c3ccc(Nc4ccc([N+](=O)[O-])cc4C)c([N+](=O)[O-])c3)nc2c1,102% (inactive)
16,COc1ccc(C=C2c3ccccc3-c3ccccc32)cc1,41.3% (inactive)
17,O=C(CSc1nnc(-c2ccc(Cl)cc2)o1)c1ccccc1,97.1% (inactive)
18,COc1ccc2[nH]cc(-c3cc(N)n4nc(-c5c[nH]c6ccc(OC)cc56)cc4n3)c2c1,-47.9% (active)
19,O=C(O)CS(=O)c1ccc(Cl)cc1 (stereo not given),103% (inactive)
20,CC1=NN(c2nc(SCC(=O)Nc3nc4ccc(C)cc4s3)nc(-c3ccccc3)c2C#N)C(=O)C1,111% (inactive)
